Only some compounds are listed: those with a hit (about 1.2% of all), similar ones and a draw of the others.
HDAC3 inh: inhibitors of human histone deacetylase 3; 320,000 compounds, 0.15% hits; inhibition, % at 8.3 µM; recombinant HDAC3, fluorogenic peptide/trypsin coupled, fluorescence; AID 2718; in the data active = inhibition above about 26%, passing the limit was not always enough
Target sequence (O15379 whole entry, looked up): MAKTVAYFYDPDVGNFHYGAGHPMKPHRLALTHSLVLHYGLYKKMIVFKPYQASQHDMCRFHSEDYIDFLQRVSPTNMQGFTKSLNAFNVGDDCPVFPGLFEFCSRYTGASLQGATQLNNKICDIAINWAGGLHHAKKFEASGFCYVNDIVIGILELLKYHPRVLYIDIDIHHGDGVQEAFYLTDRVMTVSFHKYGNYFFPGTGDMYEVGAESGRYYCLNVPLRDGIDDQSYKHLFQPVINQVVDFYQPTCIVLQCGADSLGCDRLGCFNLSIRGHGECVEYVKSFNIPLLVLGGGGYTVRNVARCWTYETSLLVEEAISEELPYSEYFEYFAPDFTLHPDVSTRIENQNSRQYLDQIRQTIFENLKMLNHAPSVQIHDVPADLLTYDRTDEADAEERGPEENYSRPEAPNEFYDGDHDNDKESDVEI
HIF activator: HIF pathway transcriptional activation; activation, % at 7.5 µM (by protocol); 300,000 compounds, 0.32% hits; U2OS HRE-luciferase reporter, luminescence; normalized: DMSO 0%, desferrioxamine 100%;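 active = mean activation of at least 10% of the iron chelator positive control signal, with at least half of replicates also reaching 10%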
LANA-H2A inh: blocks KSHV LANA binding to histone H2A/H2B; Q9QR71; cell-free LANA-H2A/H2B peptide, fluorescence polarization; inhibition, % (test concentration not listed); 320,000 compounds, 0.6% hits; AID 2629; in the data active = inhibition mostly above about 10%, no sharp cut-off; inactive = mostly below about 6.7%
Yeast superoxide: yeast age-related superoxide inhibition as caloric restriction mimetic; AID 2690; 330,000 compounds, 0.18% hits; superoxide response (% of plate mean), % at 10 µM; S. cerevisiae aged cells, superoxide DHE fluorescence; hits give low values;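 active = superoxide response under a set limit, about three screen SD below normal, cut at about 65% in these data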;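 note: yeast aged for seven days with compound at 30 °C before DHE staining; 100% = average MFI of all compound-treated wells on the plate with controls excluded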
Numbers without * were called inactive; nt = no result given.

SMILES	HDAC3 inh	HIF activator	LANA-H2A inh	Yeast superoxide
CC(=O)N(C)c1ccc(NC(=O)C(Sc2ccccc2)c2ccccc2)cc1 (stereo unspecified)	2	0	-2	110
O=C(OCCN1C(=O)c2ccccc2C1=O)c1ccc(S(=O)(=O)N2CCCCCC2)cc1	0	0	-2	98
CCN(CC)CCCNC(=O)c1[nH]c2ccccc2c1Sc1ccc(Cl)cc1	2	1	-2	98
C=CC[C@@H](CC(=O)N(CCO)Cc1ccccc1)C(=O)N[C@H](COC(=O)[C@@H](CC=C)CC(=O)OC(C)(C)C)Cc1ccccc1	nt	nt	nt	95
COc1ccccc1CNC(=O)CSc1nc2nc(C)cc(C)n2n1	-2	0	50*	100
COc1ccc(S(=O)(=O)N2CCC(C(=O)NCCC3=CCCCC3)CC2)cc1C	0	0	34*	111
O=C(N/C(=C/c1ccc([N+](=O)[O-])cc1)C(=O)N1CCOCC1)c1ccco1	-17	0	14*	118
CCN(CC)c1ccc(S(=O)(=O)N2CCOCC2)cc1NC(=O)Nc1ccccc1	0	nt	-8	102
COc1ccc(NC(=O)[C@@H]2[C@@H]3C(=O)N(C4CCCCC4)C(=O)[C@@H]3C3c4ccccc4C=CN32)cc1 (stereo partly specified)	4	0	17*	110
Nc1ccc(O)c(C(=O)O)c1	0	0	2	102
Cc1ccc(S(=O)(=O)NCC(=O)OCC(=O)Nc2ccc3c(c2)OCCO3)cc1	-3	nt	19*	119
O=C(O)C1(c2ccccc2)CCN(S(=O)(=O)c2ccccc2)CC1	3	-1	1.5*	117
CCc1cnccc1CCC(=O)Nc1ccccc1C	3	430*	0	98
Cc1ccc2nc(-c3ccncc3)c(NC3CCCCC3)n2c1	-7	452*	3	92
COc1ccccc1N1CCN(Cc2ccc(O)c3ncccc23)CC1	0	27*	1	89
COC(=O)c1ccc(NC(=O)CSc2nc3cccnc3n2C)cc1	-5	-46	2	103
Cc1ccc2nc(-c3ccsc3)c(NC3CCCC3)n2c1	-12	3	-1	102
O=c1ccc2cc3c([nH]c4ccc(Br)cc43)oc-2c1O	38*	-1	-1	81
C=CCC[C@@H](Cc1ccc(F)cc1)C(=O)OC[C@H](Cc1c[nH]c2ccccc12)NC(=O)[C@@H](CC=C)CC(=O)N[C@@H](CO)Cc1ccccc1	-3	nt	-1	132
CCCNS(=O)(=O)c1ccc(OCC(=O)Nc2ccc3c(c2)OCCO3)cc1	10	0	7	92
CC(C)CC(=O)N1CCN(C(=O)c2ccc(F)cc2)CC1	-10	0	16*	94
C[C@H](NS(=O)(=O)c1ccccc1F)C(=O)OCC(=O)Nc1ccc2c(c1)OCCO2	3	nt	-2	94
CNc1nc(-c2ccccn2)nnc1-c1ccccc1	-6	14*	3	91
Cc1ccc(S(=O)(=O)c2nc(-c3ccccc3F)oc2N2CC(C)OC(C)C2)cc1 (stereo unspecified)	5	0	59*	95
CC(=O)Nc1ccc(-c2cn3ccsc3n2)cc1	-6	1	15*	96
SMILES	HDAC3 inh	HIF activator	LANA-H2A inh	Yeast superoxide
COc1ccc2c(C)cc3nncn3c2c1	7	0	4	116
O=C(CN1CCN(Cc2ccccc2Cl)CC1)N/N=C/C=C/c1ccco1	11	0	-3	100
CCCNC(=O)c1cc2nc(-c3ccccc3)cc(C(F)(F)F)n2n1	-14	96*	0	110
COc1ccc(CN2CCNC(=O)C2CC(=O)NC2CCCC2)c(OC)c1 (stereo unspecified)	-1	55*	1	96
Cn1c(Cn2c(=O)sc3ccccc32)nnc1SCC(=O)NC1CCCCC1	-6	0	-1	96
COC(=O)c1ccccc1S(=O)(=O)N1CCC(C(=O)Nc2ccc(N3CCOCC3)cc2)CC1	3	nt	-3	95
COc1ccc(C)cc1NC(=O)CSc1nnc(-c2ccc(OC)c(OC)c2)n1N	-6	0	-1	111
CC(C)N(C(=O)[C@H]1C[C@H](CC(=O)NCCN2CCOCC2)C(=O)N2CCc3c([nH]c4cc(-c5ccco5)ccc34)[C@]12C)C(C)C	nt	nt	nt	112
O=C1C(=O)c2ccccc2C(O)=C1c1cccc([N+](=O)[O-])c1	2	23*	4	200
Cc1[nH]c(-c2ccc3c(c2)OCO3)nc1C(=O)O	-8	0	-1	101

Bioassay records as filed in PubChem.
